Experimental data from PubChem BioAssay (NCATS).
Where “and” joins values, the source holds several entries; their conditions need not be identical. Equal values may be shown once. Results filed as inconclusive are left out. Entries that show only a call come without a potency. Calls of active or inactive are those of the source. Calls follow the shape of the full dose curve.

What was measured:
[1] = Cytotoxicity counterscreen for inhibitors of SARS-CoV-2 cell entry (AID 1645845); details: cell viability (SARS-CoV-2 entry assay cells); series mostly up to 57.1 µM; also: nearly all actives have a fitted effect of over 50% in size
Procedure, shortened: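 48 h compound treatment (after 1 h preincubation), HEK293-ACE2 cells, 37 C/5% CO2; ATP luminescence endpoint; normalized to cell wells and media blanks.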

[2] = Primary qHTS to identify inhibitors of SARS-CoV-2 cell entry (AID 1645846); details: SARS-CoV-2 pseudovirus cell entry assay, luminescence; activity change, negative = inhibition: at 57.1 µM (top of the series) unless noted; series mostly up to 57.1 µM; also: nearly all actives have a fitted effect of over 45% in size; also: potency is read from the fitted curve at half-maximal effect
Procedure, shortened: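 Data are normalized to wells receiving SARS-CoV-2-S pseudoparticles and those given bald particles. Entry signal was luciferase luminescence in stable hACE2 Expi293F cells, 48 hr post-infection, after 1 hr compound pretreatment.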

SMILES	Potency [1]	Potency [2]	activity change, negative = inhibition [2]	outcome [1]
O=C(O)Cc1cccc2ccccc12	inactive	inactive		
Cc1ncc(CO)c(CO)c1O	inactive		-1.83%	
NC(=O)c1cc[n+](CC2=C(C(=O)[O-])N3C(=O)[C@@H](NC(=O)Cc4cccs4)[C@H]3SC2)cc1	inactive	inactive		
CC12CCC(CC1)C(C)(C)O2	inactive	inactive		
CC(C)CN(C[C@@H](OP(=O)(O)O)[C@H](Cc1ccccc1)NC(=O)O[C@H]1CCOC1)S(=O)(=O)c1ccc(N)cc1	inactive		-18.7%	
C[C@@H]1[C@H](O)[C@@H](C)/C=C/C=C\C=C\C=C\C=C\C=C\C=C\[C@H](O[C@@H]2O[C@H](C)[C@@H](O)[C@H](N)[C@@H]2O)C[C@@H]2O[C@](O)(C[C@@H](O)C[C@@H](O)[C@H](O)CC[C@@H](O)C[C@@H](O)CC(=O)O[C@H]1C)C[C@H](O)[C@H]2C(=O)O (stereo in doubt)	inactive	inactive		
CCOc1cc(CC(=O)N[C@@H](CC(C)C)c2ccccc2N2CCCCC2)ccc1C(=O)O	inactive		-13.4%	
CC(=O)OC(C)OC(=O)C(C)c1ccc(-c2ccccc2)c(F)c1 (centres undefined)	inactive		-21.2%	
CCCN1CCCC[C@H]1C(=O)Nc1c(C)cccc1C	inactive		-27.2%	
CCCC(=O)OCOC(=O)C1=C(C)NC(C)=C(C(=O)OC)C1c1cccc(Cl)c1Cl (centres undefined)	inactive	inactive		
O=C(c1ccccc1)c1ccccc1	inactive	inactive		
NC(=O)NC(=O)Cc1ccccc1	inactive	inactive		
CCCCCCCCCCOc1cc2c(=O)c(C(=O)OCC)c[nH]c2cc1OCC			-22.6% [at 5.25 µM]	inactive [at 5.25 µM]
O=C1CC[C@H](C(=O)N2CCCCC2)N1	inactive		2.86%	
CCCC(O)C(CC)CO (centres undefined)	inactive	inactive		
CN1C(C(=O)Nc2ccccn2)=C(O)c2sccc2S1(=O)=O	inactive	inactive		
O=c1[nH]c(=O)n([C@H]2C[C@H](O)[C@@H](CO)O2)cc1F	inactive		-90.3% and -94.8%	
Cc1onc(-c2ccccc2)c1-c1ccc(S(N)(=O)=O)cc1	inactive		-25.7% and -12.6%	
CCCc1nc(C(C)(C)O)c(C(=O)OCc2oc(=O)oc2C)n1Cc1ccc(-c2ccccc2-c2nn[nH]n2)cc1	inactive		-0.861%	
NCCNCCNCCN	inactive		2.68%	
C[C@]12CCC(=O)C=C1CC[C@H]1[C@@H]3CC[C@](O)(C(=O)CO)[C@@]3(C)C[C@H](O)[C@@]12F	inactive		-15.9%	

SMILES	Potency [1]	Potency [2]	activity change, negative = inhibition [2]	outcome [1]
O=c1cc(O)c(Cl)c[nH]1	inactive	inactive		
C=CC(N)CCC(=O)O (centres undefined)	inactive	inactive		
CCCCCCCCCCCCCCCC(=O)OCCC1CCN(CCCN2c3ccccc3Sc3ccc(S(=O)(=O)N(C)C)cc32)CC1	inactive		-4.81%	
Cc1cc2cc3c(C)cc(=O)oc3c(C)c2o1	inactive	inactive		
NCCCCCC(=O)O	inactive		-19.8% and -25.5%	
NC(=O)c1ccc([N+](=O)[O-])cc1Cl	inactive		-5.3%	
COc1ccc(C2CNC(=O)C2)cc1OC1CCCC1 (centres undefined)	inactive		4.15% and -11.8%	
CC(=O)OCC(=O)[C@@]1(O)[C@H](C)C[C@H]2[C@@H]3CCC4=CC(=O)C=C[C@]4(C)[C@@]3(F)[C@@H](O)C[C@@]21C	inactive	inactive		
CC(C(=O)O)c1ccc(C(=O)c2ccccc2)s1 (centres undefined)	inactive	inactive		
N#Cc1ccc(C(c2ccc(C#N)cc2)n2cncn2)cc1	inactive		0.824% and -10.9%	
CS(=O)(=O)c1ccc([C@@H](O)[C@@H](CF)NC(=O)C(Cl)Cl)cc1	inactive		-26.1%	
CC1c2ccccc2CN1NC(=O)c1ccc(Cl)c(S(N)(=O)=O)c1 (centres undefined)	inactive		-22.6%	
CC(C(=O)O)c1ccc2c(c1)CC(=O)c1ccccc1S2 (centres undefined)	inactive	inactive		
CC(=O)OCC(=O)[C@@]1(O)CC[C@H]2[C@@H]3CCC4=CC(=O)C=C[C@]4(C)[C@@]3(F)[C@@H](O)C[C@@]21C	inactive		2.18%	
CCN(Cc1ccncc1)C(=O)C(CO)c1ccccc1 (centres undefined)	inactive	inactive		
COC(=O)C1=C(C)NC(C)=C(C(=O)OCCc2ccc(N3CCN(C(c4ccccc4)c4ccccc4)CC3)cc2)C1c1cccc([N+](=O)[O-])c1 (centres undefined)	inactive		-16.7%	
CN1C[C@H](C(=O)N[C@]2(C)O[C@@]3(O)[C@@H]4CCCN4C(=O)[C@H](Cc4ccccc4)N3C2=O)C=C2c3cccc4[nH]cc(c34)C[C@H]21	inactive		-28.9%	
CCCCCCCCCCCCCCCC(=O)OC(C)C	inactive	inactive		
COc1cc2c3cc1Oc1cc(ccc1O)C[C@@H]1c4c(cc(OC)c(O)c4Oc4ccc(cc4)C[C@@H]3N(C)CC2)CC[N+]1(C)C	inactive	inactive		
CCN(CC)CCNC(=O)c1cc(S(C)(=O)=O)ccc1OC	inactive	inactive		
O=c1[nH]c(=O)n([C@H]2C[C@H](O)[C@@H](CO)O2)cc1I	inactive	15.8 µM (active)		
